Results on four molecules are retold here after PubChem BioAssay (EPA / NIEHS).

Activity calls are given as the source filed them. The calls were made as follows: active = hit-call score of the fitted dose curve at least 0.9, where 1 is the maximum; inactive = score below 0.9.

Holding throughout (details): mRNA level, 48 h; actives raise or lower the signal
Read-out in test [1]: matrix metalloproteinase-3 (MMP3), MMP3 (gene 4314)
In words: LTEA_HepaRG_MMP3: Life Technologies and Expression Analysis (LTEA) Assay for matrix metalloproteinase-3 (MMP3) using HepaRG (AID 2283519). The procedure, abridged: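 Fluidigm-based TaqMan qRT-PCR, normalized to ACTB, GAPDH and POLR2A and fitted bidirectionally versus 0.5% DMSO, measured transcript levels. Treatment: duplicate 48 h exposures of HepaRG cells, ~100,000/well, to eight half-log concentrations topping at 100 uM.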

Read-out in test [2]: Paternally Expressed 10 (PEG10), PEG10 (gene 23089)
In words: LTEA_HepaRG_PEG10: Life Technologies and Expression Analysis (LTEA) Assay for Paternally Expressed 10 (PEG10) using HepaRG (AID 2283520).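 As to AC50: PEG10 transcript by qRT-PCR normalised to ACTB GAPDH and POLR2A.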 The gist of the method:
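PEG10 transcript measured by Fluidigm qRT-PCR, normalized to three housekeeping genes, in HepaRG cells treated 48 h (highest 100 uM, half-log steps, 0.5% DMSO vehicle). Cells plated 48 h before switching to serum-free induction medium.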

Read-out in test [3]: Nuclear factor NF-kappa-B p105 subunit (Homo sapiens) (UniProt P19838)
As to the kind of experiment: LTEA_HepaRG_NFKB1: Life Technologies and Expression Analysis (LTEA) Assay for Nuclear Factor Kappa B Subunit 1 (NFKB1) using HepaRG (AID 2283521). The procedure, abridged:
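Differentiated human HepaRG cells were exposed for 48 h in serum-free induction medium to eight concentrations (top 100 uM, half-log steps, 0.5% DMSO), in duplicate. NFKB1 mRNA was measured by TaqMan qRT-PCR, normalized to ACTB/GAPDH/POLR2A, and fitted bidirectionally against DMSO.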

Read-out in test [4]: Protein phosphatase 2A (PPP2R4), PTPA (gene 5524)
As to the kind of experiment: LTEA_HepaRG_PPP2R4: Life Technologies and Expression Analysis (LTEA) Assay for Protein phosphatase 2A (PPP2R4) using HepaRG (AID 2283522). The gist of the method:
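Expression was quantified by Fluidigm qRT-PCR normalised to three housekeeping genes after 48 h treatment. Human HepaRG cells received an 8-point series from 100 µM downward by half-logs, in duplicate with 0.5% DMSO vehicle and 1 mM phenobarbital as induction control.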

Read-out in test [5]: Phosphatase and tensin (PTEN), PTEN (gene 5728)
In words: LTEA_HepaRG_PTEN: Life Technologies and Expression Analysis (LTEA) Assay for Phosphatase and tensin (PTEN) using HepaRG (AID 2283523). The procedure, abridged: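 Read-out: TaqMan qRT-PCR of PTEN transcript, normalized to three housekeeping genes, fitted in both directions against 0.5% DMSO. Differentiated human HepaRG cultures received chemicals for 48 h, eight-point half-log series topping at 100 uM.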

Read-out in test [6]: solute carrier (SLC22A1), SLC22A1 (gene 6580)
In words: LTEA_HepaRG_SLC22A1: Life Technologies and Expression Analysis (LTEA) Assay for solute carrier (SLC22A1) using HepaRG (AID 2283524). The procedure, abridged:
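Transcript level of SLC22A1 quantified by qRT-PCR (normalized to three housekeeping genes) after 48 h chemical exposure of HepaRG cells, eight concentrations up to 100 µM, half-log steps, 0.5% DMSO vehicle. Gain or loss relative to DMSO fitted bidirectionally.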

Read-out in test [7]: NAD(P)H dehydrogenase [quinone] 1 (NQO1), NQO1 (gene 1728)
In words: LTEA_HepaRG_NQO1: Life Technologies and Expression Analysis (LTEA) Assay for NAD(P)H dehydrogenase [quinone] 1 (NQO1) using HepaRG (AID 2283526). The procedure, abridged: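 NQO1 transcript induction or loss measured by TaqMan qRT-PCR, referenced to three housekeeping genes and fitted bidirectionally against 0.5% DMSO. HepaRG cultures exposed 48 h, duplicate, eight-point half-log series, top 100 uM.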

Read-out in test [8]: Nuclear factor erythroid 2-related factor 2 (Homo sapiens) (UniProt Q16236)
As to the kind of experiment: LTEA_HepaRG_NFE2L2: Life Technologies and Expression Analysis (LTEA) Assay for Nuclear factor erythroid 2-related factor 2 (NFE2L2) Transcription Factor using HepaRG (AID 2283527).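 Also: TaqMan qRT-PCR transcript level normalised to ACTB GAPDH and POLR2A housekeeping genes.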 The procedure, abridged: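 NFE2L2 transcript level was read by qRT-PCR (housekeeping ACTB/GAPDH/POLR2A normalisation) after 48 h chemical treatment of HepaRG in serum-free induction medium. Duplicate 8-point half-log curves, top 100 uM, 0.5% DMSO vehicle; up- or down-regulation fitted against vehicle.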

Read-out in test [9]: solute carrier (SLCO1B1), SLCO1B1 (gene 10599)
As to the kind of experiment: LTEA_HepaRG_SLCO1B1: Life Technologies and Expression Analysis (LTEA) Assay for solute carrier (SLCO1B1) using HepaRG (AID 2283530). The procedure, abridged: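 Human HepaRG cultures treated for 48 h with an eight-concentration half-log series topping at 100 uM; SLCO1B1 measured by qRT-PCR and fitted bidirectionally relative to DMSO.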

Read-out in test [10]: sulfotransferase 2A1 (SULT2A1), SULT2A1 (gene 6822)
As to the kind of experiment: LTEA_HepaRG_SULT2A1: Life Technologies and Expression Analysis (LTEA) Assay for sulfotransferase 2A1 (SULT2A1) using HepaRG (AID 2283531). The gist of the method:
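Gene-expression endpoint in a human liver cell line: SULT2A1 mRNA change after 48 h chemical treatment, curves fitted in both directions relative to 0.5% DMSO vehicle. Concentrations spanned eight half-log steps from 100 uM.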

Read-out in test [11]: Transforming Growth Factor (TGFA), TGFA (gene 7039)
In words: LTEA_HepaRG_TGFA: Life Technologies and Expression Analysis (LTEA) Assay for Transforming Growth Factor (TGFA) using HepaRG (AID 2283532). The procedure, abridged: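 TGFA transcript quantified by qRT-PCR (Fluidigm arrays) against three housekeeping genes, after 48 hours chemical treatment of HepaRG cells. Top concentration 100 uM with half-log dilutions, 8 points, duplicates, 0.5% DMSO.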

Read-out in test [12]: Transforming Growth Factor (TGFB1), TGFB1 (gene 7040)
As to the kind of experiment: LTEA_HepaRG_TGFB1: Life Technologies and Expression Analysis (LTEA) Assay for Transforming Growth Factor (TGFB1) Transporter using HepaRG (AID 2283533). The procedure, abridged: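 Eight-point concentration-response (max 100 uM, half-log) in HepaRG under serum-free induction conditions, 48 h. TGFB1 mRNA by qRT-PCR, housekeeping-normalized.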

Read-out in the next test: TIMP1, TIMP1 (gene 7076)
As to the kind of experiment: LTEA_HepaRG_TIMP1: Life Technologies and Expression Analysis (LTEA) Assay for TIMP1 using HepaRG (AID 2283534).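 Also: TaqMan qRT-PCR signal normalized to ACTB GAPDH and POLR2A housekeeping genes.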 The gist of the method: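 TIMP1 induction or repression in HepaRG cells after 48 h chemical exposure (eight concentrations, highest 100 uM), assessed by normalized qRT-PCR with bidirectional fitting to DMSO controls.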

Read-out in test [13]: Tumor necrosis factor receptor 1 (TNFRSF1A), TNFRSF1A (gene 7132)
In words: LTEA_HepaRG_TNFRSF1A: Life Technologies and Expression Analysis (LTEA) Assay for Tumor necrosis factor receptor 1 (TNFRSF1A) using HepaRG (AID 2283535). The procedure, abridged: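 Assay uses 48 h chemical treatment of differentiated HepaRG monolayers, tested in duplicate at eight concentrations from 100 uM downward in 0.5% DMSO. mRNA is normalized to ACTB, GAPDH and POLR2A, with induction or suppression fitted relative to vehicle.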

Read-out in test [14]: Thyroid Hormone Responsive (THRSP), THRSP (gene 7069)
As to the kind of experiment: LTEA_HepaRG_THRSP: Life Technologies and Expression Analysis (LTEA) Assay for Thyroid Hormone Responsive (THRSP) using HepaRG (AID 2283536). The procedure, abridged: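 THRSP transcript quantified by Fluidigm qRT-PCR against three housekeeping genes after 48 h chemical exposure of HepaRG cells in serum-free induction medium; eight-point half-log series, top 100 uM, 0.5% DMSO vehicle, duplicate wells.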

Read-out in test [15]: Cellular tumor antigen p53 (Homo sapiens) (UniProt P04637)
As to the kind of experiment: LTEA_HepaRG_TP53: Life Technologies and Expression Analysis (LTEA) Assay for Tumor Protein P53 (TP53) using HepaRG (AID 2283537). The procedure, abridged:
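HepaRG, 48 h exposure, top 100 uM, half-log 8-point, 0.5% DMSO vehicle, duplicates. Read: TP53 mRNA by TaqMan qRT-PCR, normalised to ACTB/GAPDH/POLR2A; bidirectional fit vs DMSO.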

Read-out in test [16]: UDP glucuronosyltransferase (UGT1A1), UGT1A1 (gene 54658)
In words: LTEA_HepaRG_UGT1A1: Life Technologies and Expression Analysis (LTEA) Assay for UDP glucuronosyltransferase (UGT1A1) using HepaRG (AID 2283538). The gist of the method:
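UGT1A1 transcript level, measured by qRT-PCR with three housekeeping genes for normalization, after 48 h treatment of human HepaRG cells (0.5% DMSO, duplicates, up to 100 uM, half-log steps, 8 points). Curves fit both directions against DMSO baseline.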

Read-out in test [17]: succinate dehydrogenase complex iron sulfur subunit B (SDHB), SDHB (gene 6390)
As to the kind of experiment: LTEA_HepaRG_SDHB: Life Technologies and Expression Analysis (LTEA) Assay for succinate dehydrogenase complex iron sulfur subunit B (SDHB) using HepaRG (AID 2283528). The gist of the method: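 HepaRG, 48 h exposure, 8-pt half-log series from 100 uM in 0.5% DMSO, duplicates. Readout: SDHB mRNA by Fluidigm qRT-PCR vs housekeeping genes; bidirectional fit relative to DMSO.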

Read-out in test [18]: Signal transducer and activator of transcription 3 (Homo sapiens) (UniProt P40763)
As to the kind of experiment: LTEA_HepaRG_STAT3: Life Technologies and Expression Analysis (LTEA) Assay for Signal transducer and activator of transcription (STAT3) using HepaRG (AID 2283529). The gist of the method:
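STAT3 transcript quantified by qRT-PCR against three housekeeping genes (ACTB, GAPDH, POLR2A), fitted both directions relative to DMSO. HepaRG cultures exposed 48 h to eight half-log concentrations, top 100 uM, 0.5% DMSO, serum-free induction medium.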

Read-out in test [19]: Pyruvate Dehydrogenase Kinase 4 (PDK4), PDK4 (gene 5166)
In words: LTEA_HepaRG_PDK4: Life Technologies and Expression Analysis (LTEA) Assay for Pyruvate Dehydrogenase Kinase 4 (PDK4) using HepaRG (AID 2283525). The procedure, abridged:
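Readout is qRT-PCR of PDK4 transcript, normalized to three housekeeping genes, with bidirectional fitting against 0.5% DMSO vehicle. Differentiated HepaRG cells were treated 48 h in serum-free induction medium, duplicate wells, eight-point half-log series topping at 100 uM.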

Sequence of Nuclear factor erythroid 2-related factor 2 (Homo sapiens) (Q16236 whole entry, looked up): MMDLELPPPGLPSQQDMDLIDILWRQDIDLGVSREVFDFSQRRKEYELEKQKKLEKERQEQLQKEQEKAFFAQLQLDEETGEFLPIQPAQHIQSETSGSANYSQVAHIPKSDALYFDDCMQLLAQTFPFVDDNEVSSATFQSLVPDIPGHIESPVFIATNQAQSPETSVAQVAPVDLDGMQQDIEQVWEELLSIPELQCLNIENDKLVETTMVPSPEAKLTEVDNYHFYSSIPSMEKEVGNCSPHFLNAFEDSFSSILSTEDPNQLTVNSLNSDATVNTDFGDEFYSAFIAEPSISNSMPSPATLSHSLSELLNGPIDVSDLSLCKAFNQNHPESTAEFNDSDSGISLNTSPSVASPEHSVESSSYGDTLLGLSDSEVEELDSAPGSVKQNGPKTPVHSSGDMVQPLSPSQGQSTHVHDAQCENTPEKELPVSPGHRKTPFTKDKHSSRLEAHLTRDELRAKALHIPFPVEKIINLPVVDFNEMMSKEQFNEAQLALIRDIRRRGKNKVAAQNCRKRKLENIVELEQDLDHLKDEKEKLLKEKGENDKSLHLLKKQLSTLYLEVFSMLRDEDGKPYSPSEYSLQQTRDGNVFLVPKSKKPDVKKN
Sequence of Nuclear factor NF-kappa-B p105 subunit (Homo sapiens) (P19838 whole entry, looked up): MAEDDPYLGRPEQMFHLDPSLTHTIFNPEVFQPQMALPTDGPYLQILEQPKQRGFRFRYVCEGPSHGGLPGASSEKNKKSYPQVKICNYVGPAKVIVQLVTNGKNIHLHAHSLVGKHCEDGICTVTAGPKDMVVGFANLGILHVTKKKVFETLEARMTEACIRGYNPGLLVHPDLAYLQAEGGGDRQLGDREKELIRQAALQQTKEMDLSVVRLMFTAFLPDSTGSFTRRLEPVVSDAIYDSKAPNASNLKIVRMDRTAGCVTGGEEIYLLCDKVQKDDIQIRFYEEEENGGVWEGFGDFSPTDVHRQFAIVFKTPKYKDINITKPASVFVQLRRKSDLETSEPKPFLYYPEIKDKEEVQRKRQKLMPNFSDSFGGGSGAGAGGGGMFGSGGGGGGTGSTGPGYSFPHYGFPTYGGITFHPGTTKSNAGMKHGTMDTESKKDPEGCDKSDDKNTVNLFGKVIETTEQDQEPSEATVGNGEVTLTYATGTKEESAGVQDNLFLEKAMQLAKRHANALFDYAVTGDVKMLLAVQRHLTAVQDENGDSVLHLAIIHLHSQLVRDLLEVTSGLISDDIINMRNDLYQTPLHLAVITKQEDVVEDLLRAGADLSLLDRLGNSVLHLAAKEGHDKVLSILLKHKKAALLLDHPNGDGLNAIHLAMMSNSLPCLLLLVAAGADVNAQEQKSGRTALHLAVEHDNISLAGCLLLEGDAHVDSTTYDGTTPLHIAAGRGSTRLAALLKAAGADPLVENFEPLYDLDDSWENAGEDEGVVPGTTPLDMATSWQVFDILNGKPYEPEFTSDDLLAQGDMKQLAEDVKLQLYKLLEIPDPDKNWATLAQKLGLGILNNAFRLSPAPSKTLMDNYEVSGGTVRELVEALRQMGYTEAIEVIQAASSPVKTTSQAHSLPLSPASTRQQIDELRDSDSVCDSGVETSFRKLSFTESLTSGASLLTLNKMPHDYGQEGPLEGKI
Sequence of Cellular tumor antigen p53 (Homo sapiens) (P04637 whole entry, looked up): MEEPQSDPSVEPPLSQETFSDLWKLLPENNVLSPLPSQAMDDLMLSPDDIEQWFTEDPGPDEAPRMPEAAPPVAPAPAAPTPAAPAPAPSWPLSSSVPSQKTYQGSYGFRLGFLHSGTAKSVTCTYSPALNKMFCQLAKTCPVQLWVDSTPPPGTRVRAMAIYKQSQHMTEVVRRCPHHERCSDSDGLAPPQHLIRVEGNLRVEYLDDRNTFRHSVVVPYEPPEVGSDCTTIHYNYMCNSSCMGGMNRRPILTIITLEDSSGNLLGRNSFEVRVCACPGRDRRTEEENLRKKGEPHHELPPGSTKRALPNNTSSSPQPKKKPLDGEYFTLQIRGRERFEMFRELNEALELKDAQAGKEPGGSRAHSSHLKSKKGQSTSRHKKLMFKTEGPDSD
Sequence of Signal transducer and activator of transcription 3 (Homo sapiens) (P40763 whole entry, looked up): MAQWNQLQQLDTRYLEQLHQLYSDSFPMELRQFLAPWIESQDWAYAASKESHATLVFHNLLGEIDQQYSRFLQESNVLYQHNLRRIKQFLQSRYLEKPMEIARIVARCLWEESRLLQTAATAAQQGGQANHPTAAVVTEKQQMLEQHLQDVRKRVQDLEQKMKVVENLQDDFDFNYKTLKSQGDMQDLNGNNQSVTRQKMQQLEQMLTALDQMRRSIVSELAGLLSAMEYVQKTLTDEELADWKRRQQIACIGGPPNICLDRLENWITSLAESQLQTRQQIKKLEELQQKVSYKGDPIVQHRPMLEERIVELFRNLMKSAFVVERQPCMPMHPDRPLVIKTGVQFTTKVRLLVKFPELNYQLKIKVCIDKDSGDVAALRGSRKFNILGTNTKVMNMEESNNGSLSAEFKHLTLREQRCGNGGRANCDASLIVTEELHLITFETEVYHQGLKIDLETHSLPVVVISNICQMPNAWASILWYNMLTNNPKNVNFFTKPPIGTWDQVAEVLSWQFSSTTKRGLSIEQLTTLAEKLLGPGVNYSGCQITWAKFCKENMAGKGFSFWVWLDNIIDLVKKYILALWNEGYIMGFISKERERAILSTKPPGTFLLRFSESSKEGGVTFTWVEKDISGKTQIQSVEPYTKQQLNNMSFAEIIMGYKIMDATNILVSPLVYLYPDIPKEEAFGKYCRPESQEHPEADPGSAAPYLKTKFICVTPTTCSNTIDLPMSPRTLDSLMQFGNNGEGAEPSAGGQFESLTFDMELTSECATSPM

As to `Cc1cc(=O)[nH]c(=S)[nH]1`, the call in test [1], in test [2], in [3], in [4], in test [5] and in test [6] was inactive. Moreover, the call in test [7], in test [8], in [9], in [10], in test [11] and in test [12] was inactive. Further, the outcome with TIMP1, TIMP1 (gene 7076) was “inactive”; in test [13], “inactive”; in test [14] it was “inactive”; in [15], “inactive”; in test [16], “inactive”.

Consider `CNCc1cc(F)ccc1Oc1ccc(Cl)c(Cl)c1`, for which the AC50 was 50 µM (active) in test [1]; 0.689 µM (active) in test [2]; 86.3 µM (active) in [3]; 50 µM (active) in [4]; 86.5 µM (active) in [6]; 82.6 µM (active) in [9]. Besides, the AC50 is 84.2 µM (active) in test [10] and 82.8 µM (active) in [16]. Also, the outcome in test [5], in test [7], in [8], in test [17], in test [18] and in test [11] was inactive. The outcome in test [12] is “inactive”; in the test with TIMP1, TIMP1 (gene 7076), “inactive”; in [13], “inactive”; in test [14] it was “inactive”; in [15], “inactive”.

With `CCCCC(CC)COC(=O)CC(C(=O)OCC(CC)CCCC)S(=O)(=O)O` (stereo not given), the molecule was called inactive in test [1], in test [3], in [19], in test [7], in test [8] and in test [18]. The outcome is “inactive” in the test with TIMP1, TIMP1 (gene 7076) and “inactive” in [14]. The AC50 was 89 µM (active) in test [2]; 80.9 µM (active) in [5]; 50 µM (active) in test [6]; 85.5 µM (active) in [9]; 80.2 µM (active) in [10]; 50 µM (active) in test [11]. The AC50 in test [12] is 77.6 µM (active); in [13] it was 93.5 µM (active); in [15] it was 50 µM (active); in test [16], 13.3 µM (active).

Consider `Cc1cccc([N+](=O)[O-])c1C`, for which the molecule was classed as inactive in test [1], in test [2], in test [3], in test [4], in test [5] and in [6]. The outcome in [7], in test [8], in test [9], in test [10], in [11] and in test [12] was inactive. Also, the outcome in the test with TIMP1, TIMP1 (gene 7076) was “inactive”; in [13], “inactive”; in test [14], “inactive”; in test [15], “inactive”.
